The source made the active and inactive calls. Unless noted, the rule behind the calls is not given here.

Experiment [1] can be described thus: compounds binding Alexa647 anti-His antibody – biochemical, small-molecule microarray, 635 nm fluorescence, artefact control for SMM control protein annotation, primary screen (AID 1128).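 Note: score merges feature fluorescence with signal-to-noise for each printed compound spot.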 The settings on record: higher = more signal.
Experiment [2] relates to Human papillomavirus type 1a E7 protein (residues 1-88). In words: HPV1a E7 small-molecule binders, primary screen, biochemical, small-molecule microarray, residues 1-88, 635 nm (AID 1129). The note with it: small-molecule microarray binding, fluorescence 635 nm; higher = more signal.
Experiment [3] concerns the target Focal adhesion kinase 1 (Homo sapiens) (UniProt Q05397). Kind of experiment: PTK2 protein binding on printed compound slides – biochemical, small-molecule microarray, 635/667 nm fluorescence, BSA, DTT, primary screen (AID 1130).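 Note: composite of spot emission at 667 nm and signal to noise over triplicate slides.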 The settings on record: 635 nm fluorescence, higher = more signal.
Experiment [4] deals with Fibrinogen (Alexa647-labelled). In words: Alexa647-fibrinogen binding to printed small molecules – biochemical, small-molecule microarray, 635/667 nm fluorescence, artefact control for SMM control-protein annotation, profiling panel (AID 1131).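 Note: z-score merges 667 nm fluorescence with per-spot signal-to-noise over triplicate slides.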 The note with it: fibrinogen-A647 binding fluorescence, higher = more signal.
The target in experiment [5] is Follistatin (Homo sapiens) (UniProt P19883). In words: FST protein binding to printed compounds – biochemical, small-molecule microarray, 635/667 nm fluorescence, primary screen (AID 1132). The settings on record: 635 nm fluorescence, higher = more signal.
Follistatin (Homo sapiens), sequence (P19883 whole entry, looked up): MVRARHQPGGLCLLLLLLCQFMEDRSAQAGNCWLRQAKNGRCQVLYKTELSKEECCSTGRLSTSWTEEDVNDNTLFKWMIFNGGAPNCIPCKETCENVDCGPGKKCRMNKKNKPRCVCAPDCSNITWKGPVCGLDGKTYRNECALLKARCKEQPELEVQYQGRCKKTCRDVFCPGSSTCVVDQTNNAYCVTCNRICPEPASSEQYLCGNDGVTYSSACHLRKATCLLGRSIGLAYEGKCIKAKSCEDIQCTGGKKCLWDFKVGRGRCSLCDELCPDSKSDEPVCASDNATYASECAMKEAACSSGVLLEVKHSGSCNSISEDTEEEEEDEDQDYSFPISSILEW
The target of experiment [6] is Fibroblast growth factor 2 (Homo sapiens) (UniProt P09038). In words: basic fibroblast growth factor binding to printed compounds – biochemical, small-molecule microarray, 635/667 nm fluorescence, primary screen (AID 1133). The settings on record: FGF2, fluorescence 635/667, higher = more signal.
Fibroblast growth factor 2 (Homo sapiens), sequence (P09038 whole entry, looked up): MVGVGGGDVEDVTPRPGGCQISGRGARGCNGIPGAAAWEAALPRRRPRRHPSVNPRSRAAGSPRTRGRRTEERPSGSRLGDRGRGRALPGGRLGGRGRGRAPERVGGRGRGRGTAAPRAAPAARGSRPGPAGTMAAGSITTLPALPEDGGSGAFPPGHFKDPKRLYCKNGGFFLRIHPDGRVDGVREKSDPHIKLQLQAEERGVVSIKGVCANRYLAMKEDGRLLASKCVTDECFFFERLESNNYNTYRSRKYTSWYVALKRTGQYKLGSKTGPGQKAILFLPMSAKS
Experiment [7] in a line: JC-1 mitochondrial potential readout, lung cancer cells – cell-based, A549, JC-1 fluorescence, basal, 24 h, 100 nL, profiling panel (AID 1138).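 Note: A549 lung adenocarcinoma cells under basal conditions with no added stimulus; test concentration not given here.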 The note with it: higher = more signal.
For experiment [8], the system named is Lefty1. Kind of experiment: Lefty1 protein binding to printed compounds – biochemical, small-molecule microarray, 635/667 nm fluorescence, primary screen (AID 1139). The settings on record: fluorescence 635/667, higher = more signal.
In experiment [9] the test system is wheat germ agglutinin (Triticum aestivum), Alexa647-labelled. In words: Alexa647-WGA lectin binding to printed small molecules – biochemical, small-molecule microarray, 635/667 nm fluorescence, artefact control for SMM control-protein annotation, profiling panel (AID 1140).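 Note: score merges 667 nm feature emission with signal to noise over triplicate slides.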 The note with it: WGA-A647 binding, 635 nm fluorescence, higher = more signal.
The target of experiment [10] is Luciferin 4-monooxygenase (Photinus pyralis) (UniProt P08659). In words: inhibition of purified Photinus pyralis luciferase – biochemical, luminescence, purified enzyme, 2006 set, primary screen (AID 1141).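 Note: cell-free assay with purified firefly luciferase at 100 ng per well in PBS; test concentration not given here.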 The note with it: purified firefly luciferase, SteadyGlo luminescence, 30 min; higher = more signal, called active from +8 up or from −8 down.
Luciferin 4-monooxygenase (Photinus pyralis), sequence (P08659 whole entry, looked up): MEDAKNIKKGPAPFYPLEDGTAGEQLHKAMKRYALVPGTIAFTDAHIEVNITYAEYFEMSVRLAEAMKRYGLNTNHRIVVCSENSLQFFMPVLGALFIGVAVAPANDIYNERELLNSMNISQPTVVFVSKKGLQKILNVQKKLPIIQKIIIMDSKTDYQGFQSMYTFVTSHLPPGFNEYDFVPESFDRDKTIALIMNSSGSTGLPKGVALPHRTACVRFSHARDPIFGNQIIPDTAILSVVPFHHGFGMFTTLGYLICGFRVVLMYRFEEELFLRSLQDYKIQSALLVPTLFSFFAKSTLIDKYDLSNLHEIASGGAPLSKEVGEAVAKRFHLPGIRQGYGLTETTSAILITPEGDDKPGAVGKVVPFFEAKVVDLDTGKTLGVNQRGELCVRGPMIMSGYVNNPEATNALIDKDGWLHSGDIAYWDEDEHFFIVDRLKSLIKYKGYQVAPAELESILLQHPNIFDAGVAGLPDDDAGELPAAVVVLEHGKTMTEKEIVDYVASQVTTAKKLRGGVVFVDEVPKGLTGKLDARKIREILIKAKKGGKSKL
The test system of experiment [11] is Wnt5a (protein binding on small-molecule microarray). In words: small molecules binding Wnt5a protein – biophysical, small-molecule microarray, 635/667 nm fluorescence, primary screen (AID 1142).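 Note: fluorescence read at 667 nm with signal to noise per printed feature.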 The settings on record: 635 nm fluorescence, higher = more signal.
Experiment [12] can be described thus: ATP-based viability of Huh7 replicon cells – cell-based, CellTiter-Glo luminescence, basal, 48 h, cytotoxicity control for HCV replication inhibitor project, primary screen (AID 1143).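 Note: Huh7 hepatoma cells carrying a hepatitis C replication reporter with no stimulus; test concentration not given here.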 The settings on record: higher = more signal, called active from +8 up or from −8 down. For orientation: In antiviral work, replicon cells carry a viral genome segment that copies itself.

Experiment [13] in a line: Pseudomonas biofilm growth suppression – PAO1 strain, BacTiter-Glo luminescence, LB-PBS, primary screen (AID 1144). The settings on record: P. aeruginosa PAO1 biofilm, 12 h, higher = more signal.
Experiment [14] can be described thus: basal CRE-LacZ reporter activity in PC12 – cell-based, unstimulated, primary screen (AID 1145). The note with it: no forskolin, luminescence, 4.5 h, higher = more signal, called active from +8 up or from −8 down.
Experiment [15] can be described thus: forskolin-driven CRE-LacZ activity in PC12 – cell-based, CRE-LacZ reporter, forskolin-stimulated, primary screen (AID 1146).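 Note: PC12 cells with 6xCRE LacZ reporter stimulated by forskolin 10 µM; beta-galactosidase reporter signal reflecting CREB driven transcription.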 The settings on record: luminescence, 4.5 h, higher = more signal, called active from +8 up or from −8 down.
In experiment [16] the target is Streptavidin (Streptomyces avidinii) (UniProt P22629). In words: compounds binding control protein streptavidin – biophysical, small-molecule microarray, 635/667 nm fluorescence, artefact control for SMM compound annotation, primary screen (AID 1147).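 Note: signal reflects streptavidin binding to arrayed compounds as a control protein.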 The note with it: higher = more signal.
Streptavidin (Streptomyces avidinii), sequence (P22629 whole entry, looked up): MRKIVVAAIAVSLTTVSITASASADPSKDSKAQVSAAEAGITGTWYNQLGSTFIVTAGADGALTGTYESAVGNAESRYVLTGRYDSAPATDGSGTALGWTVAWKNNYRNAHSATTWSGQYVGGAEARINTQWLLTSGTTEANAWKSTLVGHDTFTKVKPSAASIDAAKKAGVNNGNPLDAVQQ
Experiment [17] can be described thus: probe aInhba binding on compound microarray – biochemical, small-molecule microarray, 635/667 nm fluorescence, primary screen (AID 1148).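 Note: score merges 667nm spot fluorescence with signal-to-noise for antibody binding to printed compounds.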 The settings on record: higher = more signal.
The target in experiment [18] is Torsin-1A (Homo sapiens) (UniProt O14656). Kind of experiment: TOR1A wild-type binding on microarray – cell lysate, small-molecule microarray, lysate, 635/667 nm, primary screen (AID 1149). The note with it: COS7 hTOR1A-WT lysate, 635 nm fluorescence, higher = more signal.
Torsin-1A (Homo sapiens), sequence (O14656 whole entry, looked up): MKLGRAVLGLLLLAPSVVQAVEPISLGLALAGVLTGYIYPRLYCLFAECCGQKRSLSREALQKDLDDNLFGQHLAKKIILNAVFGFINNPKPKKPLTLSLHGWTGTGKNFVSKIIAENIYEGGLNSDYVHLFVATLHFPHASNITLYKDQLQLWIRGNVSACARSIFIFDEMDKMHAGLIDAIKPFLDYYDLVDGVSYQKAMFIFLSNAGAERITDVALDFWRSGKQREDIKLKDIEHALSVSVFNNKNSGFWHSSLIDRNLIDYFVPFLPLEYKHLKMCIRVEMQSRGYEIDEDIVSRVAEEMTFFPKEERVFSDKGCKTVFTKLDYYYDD
The target is the same in experiment [19]. Kind of experiment: torsin A mutant lysate binding on microarrays – cell lysate, small-molecule microarray, COS7 lysate, 635/667 nm fluorescence, primary screen (AID 1150).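 Note: score pools 667 nm emission and signal to noise measuring lysate protein binding.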 The settings on record: COS7 hTOR1A mutant lysate, 635 nm fluorescence, higher = more signal.
The subject of experiment [20] is Sonic hedgehog protein (Shh). In words: Sonic hedgehog microarray binding compounds – biochemical, small-molecule microarray, 635/667 nm fluorescence, primary screen (AID 1151).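 Note: Shh protein binding to compounds spotted on small-molecule microarray slides; score combines spot fluorescence intensity with signal-to-noise across triplicate slides.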 The note with it: 635 nm fluorescence, higher = more signal.

Focal adhesion kinase 1 (Homo sapiens), sequence (Q05397 whole entry, looked up): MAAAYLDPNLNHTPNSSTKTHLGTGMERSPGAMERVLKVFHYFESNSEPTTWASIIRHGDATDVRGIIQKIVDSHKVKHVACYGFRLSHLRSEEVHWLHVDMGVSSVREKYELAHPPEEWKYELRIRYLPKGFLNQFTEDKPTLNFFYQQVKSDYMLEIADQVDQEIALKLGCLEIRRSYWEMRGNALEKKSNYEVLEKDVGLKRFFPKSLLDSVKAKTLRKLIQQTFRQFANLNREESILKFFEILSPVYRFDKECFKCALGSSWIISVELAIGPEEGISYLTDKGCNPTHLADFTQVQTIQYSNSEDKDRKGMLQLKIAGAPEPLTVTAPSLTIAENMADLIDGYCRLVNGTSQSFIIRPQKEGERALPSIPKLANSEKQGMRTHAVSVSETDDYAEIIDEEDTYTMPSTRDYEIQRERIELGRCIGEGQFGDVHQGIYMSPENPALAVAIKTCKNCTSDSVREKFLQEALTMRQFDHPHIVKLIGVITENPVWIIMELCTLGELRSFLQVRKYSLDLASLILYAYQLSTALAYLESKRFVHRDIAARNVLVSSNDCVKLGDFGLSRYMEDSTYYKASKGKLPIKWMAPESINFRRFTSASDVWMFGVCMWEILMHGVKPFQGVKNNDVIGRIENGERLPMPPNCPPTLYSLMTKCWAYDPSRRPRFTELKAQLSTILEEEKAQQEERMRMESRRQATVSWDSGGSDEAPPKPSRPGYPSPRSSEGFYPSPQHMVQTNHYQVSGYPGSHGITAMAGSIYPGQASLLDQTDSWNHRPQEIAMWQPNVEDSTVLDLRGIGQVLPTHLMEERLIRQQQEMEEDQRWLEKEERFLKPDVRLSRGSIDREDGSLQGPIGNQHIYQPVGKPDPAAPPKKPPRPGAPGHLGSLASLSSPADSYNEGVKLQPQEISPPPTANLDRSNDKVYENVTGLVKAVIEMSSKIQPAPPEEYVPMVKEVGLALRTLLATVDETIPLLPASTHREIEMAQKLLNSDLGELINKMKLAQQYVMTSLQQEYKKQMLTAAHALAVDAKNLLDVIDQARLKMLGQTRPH

Take `C/C=C\[C@@H](NCc1ccccc1Br)[C@@H](O)Cc1ccccc1`: the composite z-score in [1] was -0.13; in experiment [2], -0.469; in experiment [3] it was -0.119; in experiment [4] it was -0.641; in experiment [5], -0.604; in experiment [6], -1.4. Also, the composite z-score was -0.972 in experiment [8]; -0.819 in experiment [9]; -0.771 in experiment [11]; -0.838 in [16]; -0.153 in [17]; 0.0908 in [18]. The composite z-score in experiment [19] was -0.27; in experiment [20], -1.3. Also, the z-score was -1.4 in experiment [7]; 0.979 (inactive) in experiment [10]; -5.43 (inactive) in experiment [12]; 0.541 (inactive) in experiment [13]; 0.857 (inactive) in experiment [14]; 0.567 (inactive) in [15].
For the compound `C[C@@H]1C=CCC(=O)OC[C@H](C)C(=O)N2CCC[C@H]2C(=O)OC1`, the composite z-score in [1] was 2.67; in experiment [2], 0.589; in experiment [3], -0.344; in experiment [4], -0.592; in experiment [5], 1.31; in [6] it was 1.74. The composite z-score was 1.59 in experiment [8]; -0.273 in experiment [9]; 0.15 in [11]; 0.245 in experiment [16]; -0.21 in experiment [17]; 3.08 in experiment [18]. Also, the composite z-score came out at 2.85 in experiment [19] and 2.33 in experiment [20]. For the same compound, the z-score was -0.741 in [7]; 1.1 (inactive) in [10]; 0.111 (inactive) in [12]; -0.736 (inactive) in experiment [13]; -0.264 (inactive) in experiment [14]; -0.0697 (inactive) in [15].
Take `CO[C@H]1COC(=O)[C@H](C)NC(=O)[C@@H](C)COC(=O)CC=C[C@@H]1C`: the composite z-score in experiment [1] is -0.133; in experiment [2], -0.0179; in experiment [3], -0.274; in experiment [4], -0.177; in [5], 0.598; in [6] it was 1.34. The composite z-score in experiment [8] was 0.572; in experiment [9], -0.114; in experiment [11], -0.185; in [16], -0.356; in experiment [17] it was -0.016; in experiment [18] it was 1.24. The composite z-score in experiment [19] was 0.296; in experiment [20], 1.47. Also, the z-score in experiment [7] was -0.855; in experiment [10], 0.514 (inactive); in experiment [12], -0.068 (inactive); in experiment [13], -0.865 (inactive); in [14] it was 0.341 (inactive); in experiment [15], -0.178 (inactive).
Take `CCN1C(=O)[C@H]2[C@H]3[C@H](O)[C@H](O)CC(=NOCC=C(C)CCC=C(C)C)[C@H]3CC[C@H]2C1=O`: the composite z-score stood at 0.918 in [1]; 1.1 in [2]; 0.123 in experiment [3]; 0.0065 in [4]; 1.26 in experiment [5]; 1.51 in experiment [6]. In addition, the composite z-score was 1.58 in experiment [8]; -0.207 in experiment [9]; 0.249 in experiment [11]; -0.298 in [16]; -0.0471 in experiment [17]; 0.896 in experiment [18]. Further, the values for the composite z-score in experiment [19] and in experiment [20] were 0.43 and 1.77, respectively. Also, the z-score in experiment [7] is -0.298; in experiment [10], -0.279 (inactive); in experiment [12], -0.327 (inactive); in experiment [13], -0.805 (inactive); in [14], -0.0223 (inactive); in experiment [15] it was -0.323 (inactive).
With `CCCNC(=O)OC[C@H]1O[C@H](CCON=C2[C@H]3CCn4c(=O)n(-c5ccccc5)c(=O)n4[C@H]3[C@H](O)[C@@H]3O[C@H]23)C=C[C@@H]1Oc1ccc(OC)cc1`, the composite z-score is -0.429 in experiment [1]; 0.281 in experiment [2]; 0.172 in experiment [3]; 0.297 in [4]; 0.146 in experiment [5]; 0.409 in experiment [6]. Also, the composite z-score is 0.502 in [8]; 0.201 in experiment [9]; 0.14 in [11]; -0.28 in [16]; 0.0294 in experiment [17]; 0.0932 in experiment [18]. Besides, the composite z-score was 0.565 in experiment [19] and 0.572 in experiment [20]. Besides, the z-score in experiment [7] is -0.0269; in experiment [10] it was 0.0766 (inactive); in experiment [12], -0.0238 (inactive); in experiment [13], 1.01 (inactive); in [14] it was 0.899 (inactive); in experiment [15] it was 0.301 (inactive).
